# From PubChem BioAssay (NCI)
# Compounds without any hit were thinned out: in the full panel of roughly 79,000, 15% have a hit. Unmarked numbers belong to inactive results. The source made the active and inactive calls. Rule as the data show it: active = growth inhibition above about 70%; inactive = the rest.
# Assay: NCI Yeast Anticancer Drug Screen. Data for the cln2 rad14 strain (AID 165);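 also: 0% = growth equal to vehicle treated cultures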
# Conditions: S. cerevisiae cln2 rad14 strain, at 50.0 µM, stronger effect = higher value
# Procedure, shortened: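 Growth inhibition, relative to vehicle-treated controls, is the read-out. The test organism is a yeast strain with defined genetic alterations, cln2 rad14.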
row,SMILES,growth inhibition
1,COC(=O)/C=C/c1cccc[n+]1[O-],54.8%
2,CN(C)CCCNc1c(C#N)[n+]([O-])c2cc(Cl)ccc2[n+]1[O-],45.6%
3,Cc1c(N=Nc2ccc(Br)cc2)c(-c2ccccc2)nn1C(N)=S,95.4% (active)
4,COc1cc2c(c(OC)c1OC)-c1ccc(O)c(=O)cc1C(N=Cc1ccccc1)CC2 (stereo not given),31.9%
5,CCC(C)SC1SCC2C(=O)N(C)C3(CC3C)C(=O)OCC(NC(=O)c3nc4ccccc4cc3O)C(=O)NC(C)C(=O)N(C)C1C(=O)N(C)C1(CC1C)C(=O)OCC(NC(=O)c1nc3ccccc3cc1O)C(=O)NC(C)C(=O)N2C (stereo not given),88.7% (active)
6,O=C(N/C(=C\c1ccc2c(c1)OCO2)c1nc2ccccc2s1)c1ccccc1,96.8% (active)
7,CCCC/C=C1/CCC(CN(C)C)C1=O (stereo not given),46.2%
8,O=C(O)c1cc2c(cc1CC(Cc1ccc3c(c1)CCCC3)C(=O)O)CCCC2 (stereo not given),74.4% (active)
9,CCNC(=O)COc1ccc(Cl)cc1Cl,38.8%
10,Fc1ccc(OCCC(Cn2ccnc2)c2ccc(Cl)cc2Cl)cc1 (stereo not given),94.7% (active)
11,Cc1ccc(NC(=O)/C(CC(=O)c2sc(Nc3ccc(Cl)c(Cl)c3)nc2C)=N\Nc2ccc([N+](=O)[O-])cc2[N+](=O)[O-])c(C)c1,97.1% (active)
12,Oc1ccc(C/C=C/c2ccccc2)cc1O,98.8% (active)
13,CC(=O)OC1=CC2=CCC3C(CCC4(C)C(C(C)=O)CCC34)C2(C)CC1 (stereo not given),39.8%
14,CCCCNc1ccc(-c2c(N)nc(N)nc2CC)cc1[N+](=O)[O-],27.1%
15,ClCCOCCOc1c(Cl)cc(Cl)c(Cl)c1Cl,-26.7%
16,Cc1ccc(S(=O)(=O)C(=S)Sc2ccccc2)cc1,33.7%
17,CCC(C)(C)c1ccc(OCCO)c([N+](=O)[O-])c1,25.9%
18,CCCCCCC(C)S(=O)(=O)c1ccc(C)cc1 (stereo not given),5.1%
19,O=C1N(Cc2ccccc2)CC1(c1ccccc1)C1CCCCC1O (stereo not given),6.9%
20,COc1cc2c(oc(=O)c3cc(C)cc(OC)c32)c2c(C3OC(C)C(O)C(C)(O)C3O)ccc(O)c12 (stereo not given),90% (active)

row,SMILES,growth inhibition
1,CCc1cc(C)cc(NC(=O)OC2CCCCC2C)c1 (stereo not given),89.1% (active)
2,Cc1cc(Nc2ccc(N=Nc3ccc(O)c4ncccc34)cc2)nc(C)n1,23%
3,Oc1ccc(C2SC(c3ccc(O)cc3)SC(c3ccc(O)cc3)S2)cc1 (stereo not given),98.4% (active)
4,O=[N+]([O-])c1cnc(Sc2cncc[n+]2[O-])s1,99.3% (active)
5,O=C(C1=Cc2ccccc2OC1)N1CCN(c2cccc(Cl)c2)CC1,57.8%
6,O=C1C=CC(=O)c2cc(Sc3ccccc3)c(=O)ccc21,39.4%
7,O=C(O)CCCCCCC(=O)CCl,23.9%
8,CC(=O)NC1=C(Sc2ccc(C)cc2)C(=O)c2ccccc2C1=O,-32.6%
9,Cc1cc(O)c(C=NC(=S)C(N)=S)c(=O)o1,-4.4%
10,Cc1cc(C)c(Cc2cc(C(C)(C)C)cc(C)c2O)cc1Cc1cc(C(C)(C)C)cc(C)c1O,69.3%
11,O=C(O)CCC/C(=N\Nc1ccccc1)C(=O)O,97.4% (active)
12,Cc1cc(Oc2nc(Cl)nc(C(Cl)(Cl)Cl)c2Cl)cc(C)c1N(C)C (tested in a mixture with another compound),91.9% (active)
13,CC(NCCO)c1ccc2ccccc2c1 (stereo not given),30.7%
14,[O-][n+]1ccc(Br)c(/C=C/c2ccccc2)c1,2.3%
15,O=C(NCCNCCNCCNC(=O)c1cc(-c2ccccc2)nc2ccccc12)c1cc(-c2ccccc2)nc2ccccc12,99% (active)
16,CC(C)C(Sc1nc(-c2ccccc2)c(-c2ccccc2)[nH]1)C(=O)NN (stereo not given),90% (active)
17,O=C(CNc1cccc(Cl)c1)Nn1c(-c2ccccc2)nc2ccccc2c1=O,90.6% (active)
18,O=C(COc1ccc(Cl)c(Cl)c1)Nc1ccc[n+](Cc2ccc(Cl)c(Cl)c2)c1,99.2% (active)
19,CCOC(=O)c1cnccc1CC1(C#N)c2ccccc2C=CN1C(=O)c1ccccc1 (stereo not given),52.2%
20,O=C1C(N2CCOCC2)=C(Cl)C(=O)c2ncccc21,89% (active)
